The values that follow come from PubChem BioAssay (NCI).

Test systems include NCI-H23 lung; NCI-H226 lung; NCI-H322M lung; HOP-62 NSCLC; NCI-H460 lung; HOP-92 NSCLC; NCI-H522 lung; A549/ATCC NSCLC; 786-0 renal; COLO 205 colon.
Holding throughout (assay): NCI-60 one-dose screen, 48 h (100 = growth as untreated, 0 = no growth, -100 = all killed)
Common to all, as to details: 10 µM unless noted

About 83,000 compounds went through this panel and 20% of them were active in at least one assay; those are over-represented in the sample as a whole.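 For each line, cells grew in 96-well plates with the test compound present at a single concentration for 48 hours.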 A number with no mark means an inactive call. The source made the active and inactive calls. How the source made its calls: active means growth percent below 10; inactive means the rest.

In the case of `Cc1nn(-c2ccc(F)cc2)c2ncnc(Nc3ccc(NC(=O)Nc4ccc(Cl)c(C(F)(F)F)c4)cc3)c12`, the growth with NCI-H23 lung is 22.4%; with NCI-H226 lung, 58%; in the experiment on NCI-H322M lung, 67.5%; with HOP-62 NSCLC, 45%; in the experiment on NCI-H460 lung, 10.9%; with HOP-92 NSCLC it was -8.33% (active). For the same compound, the growth in the experiment with NCI-H522 lung is 12.1%; in the experiment with A549/ATCC NSCLC it was 50.7%; in the experiment with 786-0 renal it was 40.7%; with COLO 205 colon, 4.15% (active).
With `C#CC(F)(F)[C@]1(O)CC[C@H]2[C@@H]3CCC4=CC(=O)CCC4=C3[C@@H](c3ccc(C4CC4)cc3)C[C@@]21C`, the growth in the experiment with NCI-H23 lung is -53.3% (active); with NCI-H226 lung, 63.3%; in the experiment on NCI-H322M lung, 88.4%; in the experiment with HOP-62 NSCLC, 9.06% (active); in the experiment with NCI-H460 lung, 57.1%; with HOP-92 NSCLC, -60.2% (active). The growth was -70.1% (active) with NCI-H522 lung, 11.5% in the experiment on A549/ATCC NSCLC, -77.3% (active) in the experiment with 786-0 renal and 29.5% in the experiment with COLO 205 colon.
Consider `CCc1nc(N)nc(N)c1C#CC(C)c1ccc(-c2ccncc2)cc1Cl` (stereo not given), for which the growth with NCI-H23 lung is 16.2%; in the experiment on NCI-H226 lung, 57.4%; in the experiment with NCI-H322M lung, 38.4%; in the experiment with HOP-62 NSCLC it was 10.3%; with NCI-H460 lung, 5.02% (active); in the experiment on HOP-92 NSCLC it was 6.88% (active). The growth with NCI-H522 lung is -9.46% (active); in the experiment with A549/ATCC NSCLC, 9.61% (active); in the experiment with 786-0 renal it was 18.3%; in the experiment on COLO 205 colon, 12.3%.
As for `COc1cc(-c2ccc3c(c2)NC(=O)/C3=C\c2ccc[nH]2)ccc1O`, the growth in the experiment with NCI-H23 lung is 12.1%; in the experiment with NCI-H226 lung it was 39.6%; in the experiment on NCI-H322M lung, 30.3%; in the experiment with HOP-62 NSCLC, 27.8%; with NCI-H460 lung it was 7.55% (active); in the experiment with HOP-92 NSCLC, 57.8%. For the same compound, the growth in the experiment on NCI-H522 lung is 6.78% (active); in the experiment with A549/ATCC NSCLC, 20.7%; in the experiment with 786-0 renal it was 14.8%; with COLO 205 colon, 25.2%.
As to `COc1ccccc1Nc1nc(-c2cc3cccc(C(F)(F)F)c3oc2=O)cs1`, the growth with NCI-H23 lung is 18.6%; in the experiment with NCI-H226 lung it was 13.4%; in the experiment on NCI-H322M lung it was 33%; in the experiment on HOP-62 NSCLC, 25.3%; in the experiment with NCI-H460 lung, 4.14% (active); in the experiment with HOP-92 NSCLC it was 26.9%. In addition, the growth with NCI-H522 lung is -16.5% (active); in the experiment with A549/ATCC NSCLC, 17.1%; with 786-0 renal, 20.8%; with COLO 205 colon, -50.3% (active).
`CC(=O)OC[C@H]1O[C@H](OC(C)=O)[C@H](NC(=O)/C=C/CCl)[C@@H](OC(C)=O)[C@@H]1OC(C)=O`: the growth is 75.4% in the experiment on NCI-H23 lung; 109% in the experiment with NCI-H226 lung; 84.5% in the experiment on NCI-H322M lung; 96.1% in the experiment on HOP-62 NSCLC; 96.6% with NCI-H460 lung; 76.6% in the experiment with HOP-92 NSCLC. The growth was -64% (active) in the experiment with NCI-H522 lung, 87.6% in the experiment with A549/ATCC NSCLC, 68% in the experiment on 786-0 renal and 74.9% with COLO 205 colon.
`CCOc1ccc(-n2nc(C(=O)Nc3cc(OC)c(OC)c(OC)c3)nc2-c2cc(OC)c(OC)c(OC)c2)cc1`: the growth is 85% in the experiment with NCI-H23 lung; 78.1% with NCI-H226 lung; 89.2% with NCI-H322M lung; 95.7% in the experiment with HOP-62 NSCLC; 92.1% in the experiment with NCI-H460 lung; 69.9% in the experiment with HOP-92 NSCLC. Moreover, the growth in the experiment on NCI-H522 lung is 65.9%; in the experiment with A549/ATCC NSCLC, 86.9%; with 786-0 renal it was 77.1%; in the experiment on COLO 205 colon, 80.3%.
Turning to `CCOC(=O)c1c(CN2CCN(C)CC2)nc2ccc(Cl)cc2c1-c1ccccc1`, the growth was 74.7% in the experiment with NCI-H23 lung; 103% in the experiment on NCI-H226 lung; 108% with NCI-H322M lung; 70.8% in the experiment with HOP-62 NSCLC; 59.5% in the experiment on NCI-H460 lung; 30.8% with HOP-92 NSCLC. For the same compound, the growth in the experiment on NCI-H522 lung is 65.8%; in the experiment with A549/ATCC NSCLC it was 67.2%; with 786-0 renal it was 57.5%; in the experiment with COLO 205 colon, 97%.
As for `C=CCSSC1N=CNc2nc[nH]c21` (stereo not given), the growth in the experiment with NCI-H23 lung is 54.6%; in the experiment with NCI-H226 lung it was 73%; with NCI-H322M lung it was 42.8%; with HOP-62 NSCLC, 1.1% (active); in the experiment on NCI-H460 lung, 52.5%; in the experiment with HOP-92 NSCLC, 30.8%. The growth is 0.803% (active) in the experiment with NCI-H522 lung, 95.1% with A549/ATCC NSCLC, 13.9% in the experiment with 786-0 renal and 34.9% with COLO 205 colon.
Regarding `O=C1NC(=O)C(c2ccc(Cl)cc2Cl)N1` (stereo not given), the growth in the experiment on NCI-H23 lung was 100%; in the experiment with NCI-H226 lung, 103%; with NCI-H322M lung, 100%; in the experiment with HOP-62 NSCLC, 111%; with NCI-H460 lung, 95.2%; with HOP-92 NSCLC it was 107%. Besides, the growth in the experiment with NCI-H522 lung was 93.8%; with A549/ATCC NSCLC, 101%; with 786-0 renal, 110%; in the experiment with COLO 205 colon, 125%.
In the case of `O=S(=O)(Nc1ccc(Br)c(Cl)c1)c1ccc(-c2cnc(C3CC3)o2)cc1`, the growth in the experiment on NCI-H23 lung is 29.7%; in the experiment with NCI-H226 lung it was 55.3%; in the experiment with NCI-H322M lung it was 39.2%; in the experiment on HOP-62 NSCLC, 32.6%; with NCI-H460 lung, 11.9%; with HOP-92 NSCLC it was 40.8%. In addition, the growth with NCI-H522 lung is -17.7% (active); in the experiment with A549/ATCC NSCLC it was 24.9%; in the experiment with 786-0 renal, 39%; in the experiment on COLO 205 colon it was -2.39% (active).
Regarding `CC(=O)Nc1ccc(S(=O)(=O)Nc2cccc(-c3nc(-c4ccc(NC(=O)c5cccnc5)cc4Cl)no3)c2)cc1`, the growth was 42.1% in the experiment on NCI-H23 lung; 57.9% with NCI-H226 lung; 41.6% in the experiment with NCI-H322M lung; 34.9% in the experiment on HOP-62 NSCLC; 18% with NCI-H460 lung; 32.1% with HOP-92 NSCLC. The growth in the experiment on NCI-H522 lung is 11.2%; with A549/ATCC NSCLC it was 44.2%; in the experiment on 786-0 renal it was 41.7%; in the experiment on COLO 205 colon it was 21.7%.
Consider `COc1ccc(SC2c3cc(OC)c(OC)cc3Oc3nc(N)c(C#N)c(N)c32)cc1` (stereo not given), for which the growth with NCI-H23 lung was -60.9% (active); in the experiment with NCI-H226 lung, -70.9% (active); with NCI-H322M lung it was -95% (active); in the experiment on HOP-62 NSCLC it was -42.1% (active); in the experiment on NCI-H460 lung, -70% (active); in the experiment on HOP-92 NSCLC it was -19.9% (active). The growth is -72.5% (active) with NCI-H522 lung, -51.7% (active) with A549/ATCC NSCLC, -82.6% (active) in the experiment with 786-0 renal and -79% (active) in the experiment on COLO 205 colon.
With `O=C(/C=C/c1ccccc1)c1ccc(O)c(CN2CCN(c3cc4c(cc3F)c(=O)c(C(=O)O)cn4C3CC3)CC2)c1`, the growth with NCI-H23 lung is 34.4%; in the experiment with NCI-H226 lung, 40.4%; in the experiment on NCI-H322M lung, 22.7%; in the experiment with HOP-62 NSCLC, 25.1%; with NCI-H460 lung, 34.7%; with HOP-92 NSCLC it was -5.65% (active). Besides, the growth is 1.49% (active) in the experiment on NCI-H522 lung, 17.6% in the experiment with A549/ATCC NSCLC, 23.9% in the experiment on 786-0 renal and 89.8% with COLO 205 colon.
